# Key:
# Test in all cases: SPOT peptide array binding signal intensity (averaged, normalized) (arbitrary units (background-subtracted, floor 0; scale differs between SH3 domains)); higher = stronger binding of the SH3 domain to the peptide
# AgAbp1 = target: AgAbp1
# Procedure, shortened: (§1)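 Binding signal is given in arbitrary units that differ between domains and is the normalized, background-subtracted spot intensity averaged across replicates. Each GST-SH3 fusion from one of four yeast species was made in E. coli BL21(DE3), purified on glutathione Sepharose and incubated at 10 μg/ml overnight at 4°C on cellulose-bound synthetic 15-mer peptides in which cysteines were replaced by serines. Detection used anti-GST antibody, an HRP anti-mouse secondary and luminol, followed by imaging and Genespotter quantification.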
# AgBbc1 = target: AgBbc1
# Procedure, shortened: as §1
# AgBem1-D1 = target: AgBem1-D1
# Procedure, shortened: as §1
# AgBzz1-D1 = target: AgBzz1-D1
# Procedure, shortened: as §1
# AgBzz1-D2 = target: AgBzz1-D2
# Procedure, shortened: as §1
# AgCyk3 = target: AgCyk3
# Procedure, shortened: as §1
# AgFus1 = target: AgFus1
# Procedure, shortened: as §1
# AgHof1 = target: AgHof1
# Procedure, shortened: as §1
# AgHse1 = target: AgHse1
# Procedure, shortened: as §1
# AgLsb1 = target: AgLsb1
# Procedure, shortened: as §1
# AgLsb4 = target: AgLsb4
# Procedure, shortened: as §1
# AgMyo5 = target: AgMyo5
# Procedure, shortened: as §1
# AgNbp2 = target: AgNbp2
# Procedure, shortened: as §1
# AgRvs167 = target: AgRvs167
# Procedure, shortened: as §1
# AgSho1 = target: AgSho1
# Procedure, shortened: as §1
# AgSla1-D1-D2 = target: AgSla1-D1-D2
# Procedure, shortened: as §1
# AgSla1-D3 = target: AgSla1-D3
# Procedure, shortened: as §1
# CaAbp1-D1 = target: CaAbp1-D1
# Procedure, shortened: as §1
# CaAbp1-D2 = target: CaAbp1-D2
# Procedure, shortened: as §1
# CaBbc1 = target: CaBbc1
# Procedure, shortened: as §1
# CaBem1-D1 = target: CaBem1-D1
# Procedure, shortened: as §1
# CaBzz1-D1 = target: CaBzz1-D1
# Procedure, shortened: as §1
# CaBzz1-D2 = target: CaBzz1-D2
# Procedure, shortened: as §1
# CaCyk3 = target: CaCyk3
# Procedure, shortened: as §1
# CaFus1 = target: CaFus1
# Procedure, shortened: as §1
# CaHof1 = target: CaHof1
# Procedure, shortened: as §1
# CaHse1 = target: CaHse1
# Procedure, shortened: as §1
# CaLsb1 = target: CaLsb1
# Procedure, shortened: as §1
# CaLsb4 = target: CaLsb4
# Procedure, shortened: as §1
# CaMyo5 = target: CaMyo5
# Procedure, shortened: as §1
# CaNbp2 = target: CaNbp2
# Procedure, shortened: as §1
# CaRvs167 = target: CaRvs167
# Procedure, shortened: as §1
# CaRvs167-3 = target: CaRvs167-3
# Procedure, shortened: as §1
# CaSho1 = target: CaSho1
# Procedure, shortened: as §1
# CaSla1-D1-D2 = target: CaSla1-D1-D2
# Procedure, shortened: as §1
# CaSla1-D3 = target: CaSla1-D3
# Procedure, shortened: as §1
# ScAbp1 = target: ScAbp1
# Procedure, shortened: as §1
# ScBbc1 = target: ScBbc1
# Procedure, shortened: as §1
# ScBem1-D1 = target: ScBem1-D1
# Procedure, shortened: as §1
# ScBzz1-D1 = target: ScBzz1-D1
# Procedure, shortened: as §1
# ScBzz1-D2 = target: ScBzz1-D2
# Procedure, shortened: as §1
# ScCyk3 = target: ScCyk3
# Procedure, shortened: as §1
# ScFus1 = target: ScFus1
# Procedure, shortened: as §1
# ScHof1 = target: ScHof1
# Procedure, shortened: as §1
# ScHse1 = target: ScHse1
# Procedure, shortened: as §1
# ScLsb1 = target: ScLsb1
# Procedure, shortened: as §1
# ScLsb2 = target: ScLsb2
# Procedure, shortened: as §1
# ScLsb3 = target: ScLsb3
# Procedure, shortened: as §1
# ScLsb4 = target: ScLsb4
# Procedure, shortened: as §1
# ScMyo3 = target: ScMyo3
# Procedure, shortened: as §1
# ScMyo5 = target: ScMyo5
# Procedure, shortened: as §1
# ScNbp2 = target: ScNbp2
# Procedure, shortened: as §1
# ScPex13 = target: ScPex13
# Procedure, shortened: as §1
# ScRvs167 = target: ScRvs167
# Procedure, shortened: as §1
# ScSho1 = target: ScSho1
# Procedure, shortened: as §1
# ScSla1-D1-D2 = target: ScSla1-D1-D2
# Procedure, shortened: as §1
# ScSla1-D3 = target: ScSla1-D3
# Procedure, shortened: as §1
# SpAbp1-D1 = target: SpAbp1-D1
# Procedure, shortened: as §1
# SpBbc1 = target: SpBbc1
# Procedure, shortened: as §1
# SpBzz1-D1 = target: SpBzz1-D1
# Procedure, shortened: as §1
# SpBzz1-D2 = target: SpBzz1-D2
# Procedure, shortened: as §1
# SpCyk3 = target: SpCyk3
# Procedure, shortened: as §1
# SpHof1 = target: SpHof1
# Procedure, shortened: as §1
# SpHof1-2 = target: SpHof1-2
# Procedure, shortened: as §1
# SpHof1-3 = target: SpHof1-3
# Procedure, shortened: as §1
# SpHse1 = target: SpHse1
# Procedure, shortened: as §1
# SpLsb1 = target: SpLsb1
# Procedure, shortened: as §1
# SpLsb4 = target: SpLsb4
# Procedure, shortened: as §1
# SpMyo1 = target: SpMyo1
# Procedure, shortened: as §1
# SpNbp2 = target: SpNbp2
# Procedure, shortened: as §1
# SpPex13 = target: SpPex13
# Procedure, shortened: as §1
# SpRvs167 = target: SpRvs167
# Procedure, shortened: as §1
# SpSla1-D1-D2 = target: SpSla1-D1-D2
# Procedure, shortened: as §1
# SpSla1-D3 = target: SpSla1-D3
# Procedure, shortened: as §1
binder,measurement,setting,value
NLPKRKPPKLQGPFS,SPOT peptide array binding signal intensity,AgAbp1,117
same,SPOT peptide array binding signal intensity,AgBbc1,7.75
same,SPOT peptide array binding signal intensity,AgBem1-D1,244
same,SPOT peptide array binding signal intensity,AgBzz1-D1,148
same,SPOT peptide array binding signal intensity,AgBzz1-D2,77.5
same,SPOT peptide array binding signal intensity,AgCyk3,2.5
same,SPOT peptide array binding signal intensity,AgFus1,64
same,SPOT peptide array binding signal intensity,AgHof1,37.5
same,SPOT peptide array binding signal intensity,AgHse1,1020
same,SPOT peptide array binding signal intensity,AgLsb1,≤ 0
same,SPOT peptide array binding signal intensity,AgLsb4,56
same,SPOT peptide array binding signal intensity,AgMyo5,4.75
same,SPOT peptide array binding signal intensity,AgNbp2,247
same,SPOT peptide array binding signal intensity,AgRvs167,2.67
same,SPOT peptide array binding signal intensity,AgSho1,12
same,SPOT peptide array binding signal intensity,AgSla1-D1-D2,258
same,SPOT peptide array binding signal intensity,AgSla1-D3,2
same,SPOT peptide array binding signal intensity,CaAbp1-D1,1870
same,SPOT peptide array binding signal intensity,CaAbp1-D2,1400
same,SPOT peptide array binding signal intensity,CaBbc1,51
same,SPOT peptide array binding signal intensity,CaBem1-D1,13
same,SPOT peptide array binding signal intensity,CaBzz1-D1,157
same,SPOT peptide array binding signal intensity,CaBzz1-D2,162
same,SPOT peptide array binding signal intensity,CaCyk3,102
same,SPOT peptide array binding signal intensity,CaFus1,186
same,SPOT peptide array binding signal intensity,CaHof1,0.5
same,SPOT peptide array binding signal intensity,CaHse1,119
same,SPOT peptide array binding signal intensity,CaLsb1,≤ 0
same,SPOT peptide array binding signal intensity,CaLsb4,127
same,SPOT peptide array binding signal intensity,CaMyo5,≤ 0
same,SPOT peptide array binding signal intensity,CaNbp2,2240
same,SPOT peptide array binding signal intensity,CaRvs167,1.67
same,SPOT peptide array binding signal intensity,CaRvs167-3,34.2
same,SPOT peptide array binding signal intensity,CaSho1,300
same,SPOT peptide array binding signal intensity,CaSla1-D1-D2,48
same,SPOT peptide array binding signal intensity,CaSla1-D3,0.5
same,SPOT peptide array binding signal intensity,ScAbp1,179
same,SPOT peptide array binding signal intensity,ScBbc1,6.25
same,SPOT peptide array binding signal intensity,ScBem1-D1,16
same,SPOT peptide array binding signal intensity,ScBzz1-D1,39.5
same,SPOT peptide array binding signal intensity,ScBzz1-D2,4
same,SPOT peptide array binding signal intensity,ScCyk3,113
same,SPOT peptide array binding signal intensity,ScFus1,162
same,SPOT peptide array binding signal intensity,ScHof1,1.25
same,SPOT peptide array binding signal intensity,ScHse1,1280
same,SPOT peptide array binding signal intensity,ScLsb1,0.5
same,SPOT peptide array binding signal intensity,ScLsb2,3.5
same,SPOT peptide array binding signal intensity,ScLsb3,328
same,SPOT peptide array binding signal intensity,ScLsb4,21.5
same,SPOT peptide array binding signal intensity,ScMyo3,63.2
same,SPOT peptide array binding signal intensity,ScMyo5,29.5
same,SPOT peptide array binding signal intensity,ScNbp2,475
same,SPOT peptide array binding signal intensity,ScPex13,2
same,SPOT peptide array binding signal intensity,ScRvs167,23
same,SPOT peptide array binding signal intensity,ScSho1,408
same,SPOT peptide array binding signal intensity,ScSla1-D1-D2,164
same,SPOT peptide array binding signal intensity,ScSla1-D3,12.5
same,SPOT peptide array binding signal intensity,SpAbp1-D1,498
same,SPOT peptide array binding signal intensity,SpBbc1,1.5
same,SPOT peptide array binding signal intensity,SpBzz1-D1,382
same,SPOT peptide array binding signal intensity,SpBzz1-D2,0.5
same,SPOT peptide array binding signal intensity,SpCyk3,1
same,SPOT peptide array binding signal intensity,SpHof1,117
same,SPOT peptide array binding signal intensity,SpHof1-2,3.25
same,SPOT peptide array binding signal intensity,SpHof1-3,475
same,SPOT peptide array binding signal intensity,SpHse1,722
same,SPOT peptide array binding signal intensity,SpLsb1,5
same,SPOT peptide array binding signal intensity,SpLsb4,756
same,SPOT peptide array binding signal intensity,SpMyo1,254
same,SPOT peptide array binding signal intensity,SpNbp2,82.5
same,SPOT peptide array binding signal intensity,SpPex13,5
same,SPOT peptide array binding signal intensity,SpRvs167,7.17
same,SPOT peptide array binding signal intensity,SpSla1-D1-D2,≤ 0
same,SPOT peptide array binding signal intensity,SpSla1-D3,1

# From the supplement of paper PMC4466140
